This is an account of results in PubChem BioAssay (NCATS).

Unmarked numbers belong to inactive results. Inconclusive results are not listed. The source made the active and inactive calls. Calls come from the whole dose curve; as a rule, active = well fitted curve in the direction sought with a large enough effect; inconclusive = small, poorly fitted or top-dose-only effect, or another doubt; inactive = no such curve, though single readings can be large; an effect the other way counts as inactive or inconclusive.

Assay [1] relates to ICS. Briefly: qHTS profiling for inhibitors of Plasmodium falciparum proliferation (AID 504749). Note: nearly all actives have a fitted effect of over 60% in size. Note: potency is the fitted concentration of half-maximal effect. The following applies: P. falciparum in erythrocytes, SYBR Green DNA, 72 h; series mostly up to 28.7 µM. The procedure, abridged:
(§1)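 Three-day growth assay of blood-stage parasites in erythrocytes (0.3% parasitemia, 2.5% hematocrit) at 37 C, 5% CO2, quantified by SYBR Green DNA staining after overnight detergent lysis.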
For orientation: In qHTS, concentration-response curves come from the screen itself.

In assay [2] the test system is W2. The description is as above. The following applies: P. falciparum in erythrocytes, SYBR Green DNA, 72 h; series mostly up to 28.7 µM. Summed up:
as §1

The nature of assay [3]: qHTS for Inhibitors of Plasmodium falciparum (DD2) proliferation (AID 504314).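 Note: parasite DNA measured by SYBR Green fluorescence after red cell lysis; plate controls were DMSO vehicle for no effect and artemisinin wells for full effect.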 The procedure, abridged:
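Fluorescence read-out (ex 485/em 535 nm) of SYBR Green-stained parasite DNA quantifies intraerythrocytic growth. Cultures at 0.3% parasitemia and 2.5% hematocrit were treated for 72 h; data normalized to DMSO and 0.29 uM artemisinin wells.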

Assay [4] can be described thus: qHTS for Inhibitors of Plasmodium falciparum (GB4) proliferation (AID 504315).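 For activity change, negative = inhibition: 0% = DMSO vehicle and -100% = 0.29 µM artemisinin control.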 Note: nearly all actives have a fitted effect of over 50% in size. Note: potency is the fitted concentration of half-maximal effect. The procedure, abridged: (§2)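 Erythrocytes infected with P. falciparum line (0.3% parasitemia, 2.5% hematocrit final) incubated with compounds 72 h at 37 °C, 5% CO2; SYBR Green lysis buffer added, fluorescence read next day. Normalized to 0.29 uM artemisinin and DMSO.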
The nature of assay [5]: qHTS for Inhibitors of Plasmodium falciparum (7G8) proliferation (AID 504316).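 For activity change, negative = inhibition: 0% = DMSO vehicle and -100% = 0.29 µM artemisinin full kill.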 Note: nearly all actives have a fitted effect of over 65% in size. Note: potency is the fitted concentration of half-maximal effect. The procedure, abridged: as §2
A short description of assay [6]: qHTS for Inhibitors of Plasmodium falciparum (HB3) proliferation (AID 504318).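 For activity change, negative = inhibition: 0% = DMSO vehicle and -100% = artemisinin control.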 Note: nearly all actives have a fitted effect of over 60% in size. Note: potency is the fitted concentration of half-maximal effect. Summed up:
as §2

A short description of assay [7]: qHTS for Inhibitors of Plasmodium falciparum (CP250) proliferation (AID 504320).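 Note: plate controls were DMSO vehicle for no effect and 0.29 µM artemisinin control for full effect.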 Summed up: as §2
In assay [8] the target is Ubiquitin carboxyl-terminal hydrolase 1 (Homo sapiens) (UniProt O94782). Briefly: Inhibitors of USP1/UAF1: Pilot qHTS (AID 504865).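 Note: rhodamine fluorescence freed from ubiquitin-rhodamine substrate followed over time; top concentration of the series differs between compounds; % is set by controls: 0 for no effect and ±100 for the full control effect; nearly all actives have a fitted effect of over 35% in size.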 Summed up:
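Deubiquitinase activity followed as kinetic rhodamine fluorescence release from 150 nM Ub-Rho. 1 nM USP1/UAF1 with compound, after 15 min room-temperature preincubation, in HEPES pH 7.8 buffer containing TCEP, EDTA, BSA and Tween-20.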

In assay [9] the test system is CP247. Briefly: qHTS profiling for inhibitors of Plasmodium falciparum proliferation (AID 504749). Note: nearly all actives have a fitted effect of over 60% in size. Note: potency is the fitted concentration of half-maximal effect. The conditions noted are these: P. falciparum in erythrocytes, SYBR Green DNA, 72 h; series mostly up to 28.7 µM. The procedure, abridged:
as §1

For assay [10], the system named is GB4. The description is as above. The conditions noted are these: P. falciparum in erythrocytes, SYBR Green DNA, 72 h; series mostly up to 28.7 µM. Summed up:
as §1

For assay [11], the system named is P93_24. The description is as above. The following applies: P. falciparum in erythrocytes, SYBR Green DNA, 72 h; series mostly up to 28.7 µM. The procedure, abridged:
as §1

A short description of assay [12]: Confirmation and Secondary Assay for Modulators of Hemoglobin Beta Chain Splicing at IVS2 705 locus (AID 930).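 Note: HeLa cells stably expressing the EGFP-705 splicing reporter; GFP fluorescence per well restored by corrected splicing of the IVS2-705 intron in EGFP; % of control where 0% means no effect.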 The procedure, abridged: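 Secondary splice-site specificity test uses HeLa expressing CMV-driven EGFP interrupted by IVS2-705; cells were treated 2 days at 37C with 500 nM antisense PNA as positive control.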

Sequence of Ubiquitin carboxyl-terminal hydrolase 1 (Homo sapiens) (O94782 whole entry, looked up): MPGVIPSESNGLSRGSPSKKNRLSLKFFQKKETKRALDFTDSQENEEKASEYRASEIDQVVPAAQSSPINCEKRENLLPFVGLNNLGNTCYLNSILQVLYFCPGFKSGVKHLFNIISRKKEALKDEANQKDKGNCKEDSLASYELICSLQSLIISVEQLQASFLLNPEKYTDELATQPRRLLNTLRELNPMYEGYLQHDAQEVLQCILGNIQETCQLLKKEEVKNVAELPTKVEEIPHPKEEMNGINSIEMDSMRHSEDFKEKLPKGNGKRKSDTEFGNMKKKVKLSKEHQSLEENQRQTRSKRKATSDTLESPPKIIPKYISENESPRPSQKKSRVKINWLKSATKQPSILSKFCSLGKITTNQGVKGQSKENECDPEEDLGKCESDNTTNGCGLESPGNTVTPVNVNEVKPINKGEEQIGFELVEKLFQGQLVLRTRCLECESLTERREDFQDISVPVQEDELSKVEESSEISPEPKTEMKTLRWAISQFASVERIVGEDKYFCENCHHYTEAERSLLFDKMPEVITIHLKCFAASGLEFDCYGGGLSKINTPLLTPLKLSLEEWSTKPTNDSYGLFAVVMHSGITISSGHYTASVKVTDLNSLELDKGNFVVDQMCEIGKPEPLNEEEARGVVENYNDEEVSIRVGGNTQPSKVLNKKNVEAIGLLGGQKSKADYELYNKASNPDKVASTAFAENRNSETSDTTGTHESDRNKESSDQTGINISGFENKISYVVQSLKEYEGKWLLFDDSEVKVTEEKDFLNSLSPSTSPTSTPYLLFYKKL

For the compound `C=C1CC[C@H](O)C/C1=C/C=C1\CCC[C@]2(C)[C@@H]([C@H](C)CC[C@@H](O)C(C)(C)O)CC[C@@H]12`, the Potency in assay [1] was 10000 nM (active); in assay [2], 12000 nM (active).
Regarding `CC(CCN1CCCc2nc(C)c(C)cc21)=NO[C@H](C)c1cn([C@@H]2COC[C@@H]2O)nn1`, the Potency result in assay [3], in assay [4], in [5] and in [6] was “inactive” each time.
Regarding `CC#CCN1c2ccccc2[C@]23C[C@@H](C(=O)OC)N(S(=O)(=O)c4ccc5c(c4)OCCN5C)C2=NC(C(=O)OC)=C(C(=O)OC)[C@H]13`, the Potency result in [3] was “inactive”.
`COC/C=C/C1=CC2=CC(=O)C(C)(OC(=O)c3cnc4ccccc4n3)C(=O)C2=CN1CCCOC(C)C` (stereo unspecified): the Potency result in [3], in assay [4] and in assay [5] was “inactive” throughout.
As to `COC(=O)C1=C(C)N(Cc2ccccc2)C(=O)N[C@H]1c1cccs1`, the Potency result in [3], in assay [4], in assay [5], in [6] and in assay [7] was “inactive” throughout.
`COC(=O)C1=C(C(=O)OC)[C@@H]2Nc3ccccc3[C@@]23C[C@@H](C(=O)OC)N(S(=O)(=O)c2ccc4c(c2)OCCN4C)C3=N1`: the Potency entry in [3] was “inactive”. In addition, the Potency in assay [4] is 1690 nM (active).
`COC/C=C/C1=CC2=CC(=O)C(C)(OC(=O)c3cnc4ccccc4n3)C(=O)C2=CN1c1cccc(C#N)c1` (stereo unspecified): the Potency entry in [3], in [4], in [5] and in [6] was “inactive” throughout.
As to `CCC(=O)OC1C(N(C)C)CC(C)O[C@H]1O[C@H]1[C@H](C)[C@@H](O[C@H]2CC(OC)[C@@H](O)C(C)O2)[C@H](C)C(=O)O[C@@H](CC)[C@](C)(O)[C@@H](O)[C@H](C)C(=O)[C@@H](C)C[C@]1(C)O` (stereo partly specified), in assay [8], the Potency result was “inactive”. For the same compound, the Potency in [2] is 6750 nM (active).
`CCN(CC)CCOCCOC(=O)C(CC)(CC)c1ccccc1` (tested in a mixture with another compound): the Potency result in assay [8] and in assay [9] was “inactive” throughout. Besides, the figures for the Potency in [10] and in assay [2] were 8490 nM (active) and 849 nM (active), respectively.
On to `CC[C@H]1OC(=O)[C@H](C)C(=O)[C@H](C)[C@@H](OC2O[C@H](C)C[C@H](N(C)C)[C@@H]2O)[C@@](C)(OC)C[C@@H](C)C(=O)[C@@H](C)C2N(CCCCn3cnc(-c4cccnc4)c3)C(=O)O[C@@]21C` (stereo partly specified), for which the Potency entry in assay [9] was “inactive”. Further, the Potency in [1] was 10000 nM (active).
In the case of `CC#CCN1c2ccccc2[C@]23C[C@@H](C(=O)OC)N(S(=O)(=O)CCCC)C2=NC(C(=O)OC)=C(C(=O)OC)[C@H]13`, the Potency result in [3] is “inactive”.
Turning to `Cc1cncc(C(=O)O)[n+]1[O-]`, the Potency result in assay [8], in assay [10], in assay [1] and in [2] was “inactive” throughout.
`CCC1OC(=O)C[C@@H](O)[C@H](C)[C@@H](OC2OC(C)CC(N(C)C)C2O)[C@@H](CC=O)C[C@@H](C)C(=O)/C=C/[C@]2(C)OC2C1C` (stereo partly specified): the Potency entry in assay [8] is “inactive”. Moreover, the Potency in [1] is 4470 nM (active); in assay [11] it was 1120 nM (active); in assay [2] it was 1200 nM (active).
For the compound `COc1ccc(CC(C)NCC(O)c2ccc(O)c(NC=O)c2)cc1` (stereo unspecified), the Potency entry in assay [8] is “inactive”.
`COC(=O)C1=C(C(=O)OC)[C@@H]2N(C)c3ccccc3[C@@]23C[C@@H](C(=O)OC)N(S(=O)(=O)c2ccc(C(F)(F)F)cc2)C3=N1`: the Potency result in assay [3] was “inactive”. The Potency in assay [4] is 2130 nM (active).
As for `COC(=O)N1C2=C(c3ccccc3[C@@H]1CC(=O)Nc1ccc3cc4ccccc4cc3c1)[C@@H]1C(=O)N(c3ccccc3)C(=O)[C@@H]1[C@H](C)C2`, the Potency result in assay [3] was “inactive”. For the same compound, the Potency in assay [4] was 1510 nM (active); in assay [5] it was 1900 nM (active); in assay [6] it was 1690 nM (active).
As for `O=C(O)c1ccccc1-c1c2ccc(=O)cc-2oc2cc(O)ccc12`, the activity change, negative = inhibition in assay [8] was -94.3% [at 11.4 µM].
In the case of `CC#CCN1c2ccccc2[C@]23C[C@@H](C(=O)OC)N(S(=O)(=O)c4ccc(OC)cc4)C2=NC(C(=O)OC)=C(C(=O)OC)[C@H]13`, the Potency result in assay [3] is “inactive”. In assay [4], the Potency was 2130 nM (active).
For `C=CCN1c2ccccc2[C@]23C[C@@H](C(=O)OC)N(S(=O)(=O)c4ccc(C(F)(F)F)cc4)C2=NC(C(=O)OC)=C(C(=O)OC)[C@H]13`, in [3], the Potency result was “inactive”.
As to `CC#CCN1c2ccccc2[C@]23C[C@@H](C(=O)OC)N(S(=O)(=O)c4ccc(Br)cc4)C2=NC(C(=O)OC)=C(C(=O)OC)[C@H]13`, the Potency entry in [3] was “inactive”. The Potency in assay [4] was 1690 nM (active); in [5], 1900 nM (active).
For `CCCCc1nc2c(c3c1C[C@H](C)OC3)CN(C(=O)N[C@H](C(=O)OC)C(C)C)CC2` the same measures were “inactive”, “inactive” and 1350 nM (active).
For `Cc1ccc(S(=O)(=O)N2CCc3nc(COc4ccccc4)c4c(c3C2)CO[C@@H](C)C4)cc1`, in assay [3], the Potency entry was “inactive”.
For the compound `CC1=C(/C=C/C(C)=C\C=C\C(C)=C\C=C\C=C(C)\C=C\C=C(C)\C=C\C2=C(C)C[C@@H](O)CC2(C)C)C(C)(C)C[C@H](O)C1`, the Potency in [10] is 13500 nM (active); in assay [1], 1120 nM (active); in [11], 12600 nM (active); in [2], 8490 nM (active).
Turning to `COC(=O)C1=C(C(=O)OC)[C@@H]2N(C)c3ccccc3[C@@]23C[C@@H](C(=O)OC)N=C3N1`, the Potency entry in assay [3], in assay [4], in [5], in assay [6] and in assay [7] was “inactive” each time.
For the compound `Nc1ccccc1C(=O)C=Cc1ccccc1`, the Potency result in [3] and in [4] was “inactive” each time.
Consider `COC(=O)C1=C(C(=O)OC)[C@@H]2Nc3ccccc3[C@@]23C[C@@H](C(=O)OC)N(C(=O)CC(C)C)C3=N1`, for which the Potency entry in assay [3] is “inactive”.
As for `COC(=O)C1=C(C(=O)OC)[C@@H]2Nc3ccccc3[C@@]23C[C@@H](C(=O)OC)N(S(=O)(=O)c2ccc(Br)cc2)C3=N1`, the Potency result in [3] was “inactive”. Also, the Potency in assay [4] was 1900 nM (active).
For `COC(=O)C1=C(C(=O)OC)[C@@H]2N(C)c3ccccc3[C@@]23C[C@@H](C(=O)OC)N(S(=O)(=O)c2ccc([N+](=O)[O-])cc2)C3=N1` the same measures were “inactive” and 1690 nM (active).
Consider `COC(=O)C1=C(C(=O)OC)[C@@H]2N(C)c3ccccc3[C@@]23C[C@@H](C(=O)OC)N(S(=O)(=O)c2ccc(Br)cc2)C3=N1`, for which, in assay [3], the Potency result was “inactive”. Moreover, the Potency in assay [4] is 2130 nM (active); in assay [5], 1690 nM (active).
With `C=C1N[C@]2(C(=O)COC(C)=O)[C@@H](C[C@H]3[C@@H]4CCC5=CC(=O)C=C[C@]5(C)[C@H]4[C@@H](O)C[C@@]32C)O1`, the Potency result in assay [8], in [9] and in assay [10] was “inactive” throughout. Moreover, the Potency in [2] is 15100 nM (active).
As for `O=C(NC(CO)C(O)c1ccc([N+](=O)[O-])cc1)C(Cl)Cl` (stereo unspecified), the Potency entry in [12] and in assay [8] was “inactive” throughout.
For `CC(C)CON=C1C[C@@H](O)[C@@H](O)[C@@H]2[C@H]3C(=O)N(c4cccc(Oc5ccccc5)c4)C(=O)[C@@H]3CC[C@H]12`, the Potency entry in assay [3], in assay [4], in [5], in assay [6] and in assay [7] was “inactive” each time.
Turning to `CCOC(=O)CN1C(=O)N[C@@H](CCc2ccccc2)C(C(C)=O)=C1C`, the Potency entry in [3], in [4], in assay [5], in [6] and in [7] was “inactive” each time.
As to `CCCCc1nc2c(c3c1C[C@H](C)OC3)CN(C(=O)Nc1ccc(OC)cc1)CC2`, the Potency result in [3], in assay [4], in [5], in [6] and in assay [7] was “inactive” throughout.
